Test results published in PubChem BioAssay (Tox21).
Records with an inconclusive call do not appear. Entries that show only a call come without a potency. Activity calls are given as the source filed them. The call rests on the fitted dose curve; in most records, active means well fitted inhibition curve with a large enough effect in the repeat runs; inconclusive means weak or mixed curves; inactive means flat fitted curve, though single readings scatter.
Potency means the concentration at half of the fitted maximal effect.

What follows are molecules tested against Voltage-gated inwardly rectifying potassium channel KCNH2 (Homo sapiens) (UniProt Q12809) (assay: Human Ether-a-go-go-Related Gene (hERG) channel small molecule antagonists: fluorescence cell-based qHTS assay (AID 1671200; further: nearly all actives have a fitted effect of over 50% in size)). Details: hERG-U2OS cells, FluxOR thallium flux fluorescence; series mostly up to 76.8 µM.
Voltage-gated inwardly rectifying potassium channel KCNH2 (Homo sapiens), sequence (Q12809 whole entry, looked up): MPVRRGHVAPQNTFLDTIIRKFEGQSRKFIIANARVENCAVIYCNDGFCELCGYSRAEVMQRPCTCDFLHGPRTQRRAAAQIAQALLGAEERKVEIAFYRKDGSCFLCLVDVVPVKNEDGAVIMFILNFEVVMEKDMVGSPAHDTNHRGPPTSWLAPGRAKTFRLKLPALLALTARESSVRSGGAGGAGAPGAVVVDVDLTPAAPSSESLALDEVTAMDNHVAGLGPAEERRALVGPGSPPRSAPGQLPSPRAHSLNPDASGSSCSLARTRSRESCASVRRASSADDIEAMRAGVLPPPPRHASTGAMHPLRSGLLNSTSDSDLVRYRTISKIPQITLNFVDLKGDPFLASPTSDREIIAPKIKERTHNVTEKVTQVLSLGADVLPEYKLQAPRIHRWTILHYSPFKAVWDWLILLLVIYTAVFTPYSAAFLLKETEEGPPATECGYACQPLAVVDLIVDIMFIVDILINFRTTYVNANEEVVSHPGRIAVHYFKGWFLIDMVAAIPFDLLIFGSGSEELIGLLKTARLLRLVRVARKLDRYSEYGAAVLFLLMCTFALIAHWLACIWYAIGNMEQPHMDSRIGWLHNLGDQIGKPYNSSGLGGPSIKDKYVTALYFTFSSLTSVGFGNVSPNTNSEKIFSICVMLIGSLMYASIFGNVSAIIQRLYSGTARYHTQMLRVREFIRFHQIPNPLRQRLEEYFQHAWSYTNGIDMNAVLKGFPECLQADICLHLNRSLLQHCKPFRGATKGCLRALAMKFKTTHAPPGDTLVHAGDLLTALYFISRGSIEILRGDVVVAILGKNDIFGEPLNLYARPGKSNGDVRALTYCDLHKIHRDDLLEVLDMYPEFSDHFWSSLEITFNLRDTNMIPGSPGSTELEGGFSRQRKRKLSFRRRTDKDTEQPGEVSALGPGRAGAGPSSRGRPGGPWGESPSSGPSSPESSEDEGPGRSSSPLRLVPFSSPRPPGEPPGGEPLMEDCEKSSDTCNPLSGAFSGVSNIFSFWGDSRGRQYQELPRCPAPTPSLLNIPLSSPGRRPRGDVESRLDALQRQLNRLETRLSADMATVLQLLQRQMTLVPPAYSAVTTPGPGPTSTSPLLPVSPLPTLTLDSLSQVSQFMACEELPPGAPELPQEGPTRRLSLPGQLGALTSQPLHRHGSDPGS
Source text: National Center for Advancing Translational Sciences [NCATS]
U.S. Environmental Protection Agency [EPA]
National Institutes of Environmental Health Sciences [NIEHS]
National Toxicology Program [NTP]
U.S. Food and Drug Administration [FDA]
Mutations in the hERG channel cause Long QT (LQT) syndrome. LQT syndrome is a cardiac disorder which can cause ventricle arrhythmia and sudden death. Additionally, compounds which block the hERG channel can cause acquired LQT syndrome. Several FDA approved drugs have been removed from the market due to their hERG blocking activity. A cell-based hERG channel inhibition assay can be used to screen chemical compounds that inhibit hERG channel. This assay measures hERG channel activity using thallium ions as surrogate ions to measure potassium into the cells.
Tox21 Assay Protocol Summary:
hERG-U2OS cells were resuspended in culture medium and dispensed into 1536-well, black wall/clear-bottom plates at 1000cells/well/3uL using a Multidrop Combi dispenser (Thermo Fisher, Waltham, MA). After plates were incubated at 37 C overnight, 3 uL of Loading Buffer provided by FluxOR II Potassium Ion Channel Assay kit (Thermo, Carlsbad, CA) was added to each well. The assay plates were then incubated at room temperature in the dark for 1h. […] After the assay plates were incubated at room temperature for 10 min, 1 uL of Stimulus Buffer provided by FluxOR II Potassium Ion Channel Assay kit was added into each well and fluorescence intensity (480nm excitation/540nm emission) was continuously measured for 2 min at 1 second intervals using a Functional Drug Screening System (FDSS) 7000EX kinetic plate reader (Hamamatsu, Japan).
For COc1ccc(-c2ccc3cc(C(=O)O)ccc3c2)cc1C12CC3CC(CC(C3)C1)C2, the Potency was “inactive”. In the case of CSc1ccc(/C=C2/C(C)=C(CC(=O)O)c3cc(F)ccc32)cc1, the Potency is reported as “inactive”. For O=C(NOCC1CC1)c1ccc(F)c(F)c1Nc1ccc(I)cc1Cl, the Potency was “inactive”. In the case of CC(C)(C)c1ccc(C(=O)O)cc1, the Potency is reported as “inactive”. In the case of CCCN(CCC)C(=O)C(CCC(=O)OCCCN1CCN(CCOC(=O)Cc2c(C)n(C(=O)c3ccc(Cl)cc3)c3ccc(OC)cc23)CC1)NC(=O)c1ccccc1 (stereo not given), the Potency is reported as 0.301 µM (active). With NC(=O)N1C(=O)C(C(=O)c2cc(Cl)cs2)c2cc(F)c(Cl)cc21 (stereo not given) the Potency was “inactive”. O=C(c1ccc(O)cc1O)c1ccc(O)cc1O was tested, and the Potency was “inactive”. For CCCCCOc1ccccc1/C(=C\SC)n1ccnc1, the Potency was 15.1 µM (active). With Cc1cc(=O)oc2cc(N(C)C)ccc12 the Potency was “inactive”. Oc1c(Cl)cc(Cl)c2cccnc12 was tested, and the Potency was “inactive”. In the case of O=C1C=CC(=O)N1, the Potency is reported as “inactive”. For N=C1C=CC(=C(c2ccc(N)cc2)c2ccc(N)cc2)C=C1, the Potency was “inactive”. O=Cc1cc(O)ccc1Br was tested, and the Potency was “inactive”. With Cc1cccc(N(C)C(=S)Oc2ccc3c(c2)C2CCC3C2)c1 (stereo not given) the Potency was “inactive”. With CC(C)(C)C(=O)OCOC(=O)C1N2C(=O)CC2S(=O)(=O)C1(C)C (stereo not given) the Potency was “inactive”. In the case of CC(C)(C)CC(C)(C)c1ccc(O)c(Cc2ccc(Cl)cc2Cl)c1, the Potency is reported as “inactive”. With ON=C1CCCC1 the Potency was “inactive”. In the case of CCC(C)(C)C1CCCCC1OC(C)=O (stereo not given), the Potency is reported as “inactive”. In the case of O=c1[nH]sc2ccccc12, the Potency is reported as 49 µM (active). With COc1cc(/C=C/C(=O)O[C@H]2CC[C@]34C[C@]35CC[C@]3(C)[C@@H]([C@H](C)CCC=C(C)C)CC[C@@]3(C)[C@@H]5CC[C@H]4C2(C)C)ccc1O the Potency was “inactive”. With Cc1cc2c(cc1C(F)(F)F)N(C(=O)Nc1ccc(Oc3cccnc3C)nc1)CC2 the Potency was “inactive”. In the case of Cc1cccc(S(=O)(=O)O)c1C, the Potency is reported as “inactive”. Nc1c2ccccc2nc2ccccc12 was tested, and the Potency was “inactive”. C[C@]12CCC(=O)C=C1CC[C@@H]1[C@@H]2[C@@H](O)C[C@@]2(C)[C@H]1CC[C@]2(O)C(=O)COC(=O)CCC(=O)O was tested, and the Potency was “inactive”. CCCC(c1cc(C(C)(C)C)c(O)cc1C)c1cc(C(C)(C)C)c(O)cc1C was tested, and the Potency was “inactive”. With CSc1cnc(C)cn1 the Potency was “inactive”. COc1cc(-c2ccc(N=C=O)c(OC)c2)ccc1N=C=O was tested, and the Potency was “inactive”. Nc1ccccc1O was tested, and the Potency was “inactive”. With CSc1ccc(C(=O)c2[nH]c(=O)[nH]c2C)cc1 the Potency was “inactive”. Cc1onc(-c2ccccc2Cl)c1C(=O)N[C@@H]1C(=O)N2[C@@H]1SC(C)(C)[C@@H]2C(=O)O was tested, and the Potency was “inactive”. In the case of C[C@@H](NCCCc1cccc(C(F)(F)F)c1)c1cccc2ccccc12, the Potency is reported as 10.7 µM (active). In the case of CC(C)(C)NC(=O)[C@@H]1C[C@@H]2CCCC[C@@H]2CN1C[C@@H](O)[C@H](Cc1ccccc1)NC(=O)[C@H](CC(N)=O)NC(=O)c1ccc2ccccc2n1, the Potency is reported as 22.2 µM (active). In the case of O=C(c1ccc(F)cc1)C1CCN(CCn2c(=O)[nH]c3ccccc3c2=O)CC1, the Potency is reported as 2.39 µM (active). In the case of N#CSc1ccc(N)c([N+](=O)[O-])c1, the Potency is reported as “inactive”. With O=C1c2ccccc2Cc2ccccc21 the Potency was “inactive”. With Cc1ccc(O)c(C(C)(C)C)c1 the Potency was “inactive”. For Cc1c(C)c2c(c(C)c1OC(=O)CCC(=O)O)CC[C@@](C)(CCC[C@H](C)CCC[C@H](C)CCCC(C)C)O2, the Potency was “inactive”. With c1cc(C(c2ccc(OCC3CO3)cc2)c2ccc(OCC3CO3)cc2)ccc1OCC1CO1 (stereo not given) the Potency was “inactive”. With Oc1ccc(C2(c3ccc(O)cc3)CC3CC2C2CCCC32)cc1 (stereo not given) the Potency was “inactive”. With CCCCCCCCNC(C)C(O)c1ccc(SC(C)C)cc1 (stereo not given) the Potency was 0.268 µM (active).
